What all share (format): functional
Assay [1] addresses Solute carrier family 2, facilitated glucose transporter member 1 (Homo sapiens) (UniProt P11166). Description: ST_JUDE_LEISH: Cytotoxicity at 2uM final concentration against transgenic Leishmania Mexicana promastigotes LmGLUT1 that are glucose transport deficient and complemented with the human glucose transporter GLUT1. Activity is measured by DNA content using SYBR green in vitro.

For assay [2], the target named is Hexose transporter 1 (Plasmodium falciparum) (UniProt O97467). Description: ST_JUDE_LEISH: Cytotoxicity at 2uM final concentration against transgenic Leishmania Mexicana promastigotes LmPfHT that are glucose transport deficient and complemented with the Plasmodium falciparum hexose transporter. Activity is measured by DNA content using SYBR green in vitro.
Assay [3] addresses Glucose transporter (Leishmania mexicana) (UniProt O61059). Description: ST_JUDE_LEISH: Cytotoxicity at 2uM final concentration against transgenic Leishmania Mexicana promastigotes LmGT2 that are glucose transport deficient and complemented with the L. Mexicana glucose transporter 2. Activity is measured by DNA content using SYBR green in vitro.

Results on 37 compounds are retold here after ChEMBL document CHEMBL3433997, “St. Jude Leishmania screening dataset” (2016).

What is called inhibition is the drop in the measured response relative to a control, in per cent.

The structures appear in SMILES notation.

Sequence of Solute carrier family 2, facilitated glucose transporter member 1 (Homo sapiens) (P11166 whole entry): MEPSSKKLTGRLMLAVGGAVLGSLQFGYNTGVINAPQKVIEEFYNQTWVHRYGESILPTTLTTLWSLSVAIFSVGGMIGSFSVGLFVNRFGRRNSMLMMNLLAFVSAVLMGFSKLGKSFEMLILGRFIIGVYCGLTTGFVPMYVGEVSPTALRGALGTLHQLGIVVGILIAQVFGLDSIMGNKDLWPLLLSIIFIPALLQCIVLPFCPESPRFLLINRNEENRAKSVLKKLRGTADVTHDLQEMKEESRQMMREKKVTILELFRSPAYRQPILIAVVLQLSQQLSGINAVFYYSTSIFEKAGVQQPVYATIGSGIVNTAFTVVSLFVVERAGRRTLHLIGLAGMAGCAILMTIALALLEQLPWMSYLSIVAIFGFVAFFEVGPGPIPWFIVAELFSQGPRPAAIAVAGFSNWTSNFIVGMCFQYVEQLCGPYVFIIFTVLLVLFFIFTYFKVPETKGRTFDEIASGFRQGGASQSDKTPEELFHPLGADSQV

Take `C=CC[C@@H](C(=O)OCC)[C@@H]1[C@@H](N(CC=C)C(=O)OC(C)(C)C)CCN1C(=O)OCc1ccccc1`: the inhibition in assay [1] came out at 2.71%; in assay [2], 1.22%; in assay [3], 1.42%.

Consider `COCCN(CCOC)c1ncc(-c2ccsc2)c(-c2nc(C)c(C)s2)n1`, for which the inhibition in assay [1] is -1.28%; in assay [2] it was 0.1%; in assay [3], 1.83%.

On to `CO/C(=C\C=C\c1cc2cc(Cl)c(Cl)cc2[nH]1)C(=O)NC1CC2CCC(C1)N2C` (stereo unspecified), for which the inhibition was 0.15% in assay [1], 1.93% in assay [2] and -1.99% in assay [3].

Regarding `Cc1cc(C)c(O)c(-c2cc(C(=O)Nc3ccc(S(=O)(=O)N4CC(C)OC(C)C4)cc3)[nH]n2)c1` (stereo unspecified), the inhibition in assay [1] was found to be 3.1%; in assay [2], 1.95%; in assay [3] it was 0.01%.

On to `O=C(/C=C/c1ccc(Cl)c(Cl)c1)NCCCCCCN1CCCN(C(=O)Nc2cc(F)cc(F)c2)CC1`, for which the inhibition is 0.71% in assay [1], 1.42% in assay [2] and -1.02% in assay [3].

Consider `CC(C)c1ccc(NC(=O)NCCCC2CCCN(CCCCCNC(=O)/C=C/c3ccc(Cl)c(Cl)c3)C2)cc1` (stereo unspecified), for which the results for the inhibition in assay [1], in assay [2] and in assay [3] were 1.47%, 2.49% and 5.08%, respectively.

On to `CS(=O)(=O)c1ccc(-c2cnc(N)c(-c3cccc(CO)c3)c2)cc1`, for which the inhibition amounted to 3.95% in assay [1], 3.16% in assay [2] and 4.32% in assay [3].

Regarding `O=C(Nc1ccc(C(F)(F)F)cc1)N[C@H]1CCN(CCCCCNC(=O)C2CC2c2ccc(Cl)c(Cl)c2)C1` (stereo partly specified), the values for the inhibition in assay [1], in assay [2] and in assay [3] were 3.36%, 2.73% and 2.17%, respectively.

As for `Clc1ccccc1CN1CCC(NCc2cccc(-n3ccnc3)c2)CC1`, the results for the inhibition in assay [1], in assay [2] and in assay [3] were 2.64%, -1.07% and 1.16%, respectively.

With `O=C(/C=C/c1ccc(Cl)c(Cl)c1)NCCCCCN1CCC(NC(=O)c2ccc(F)cc2)CC1`, the inhibition in assay [1] came out at 6.17%; in assay [2], 3.16%; in assay [3], 5.01%.

As to `Cc1ccccc1C1CCN(C2CCC(NC(=O)/C=C/c3cccc(C(F)(F)F)c3)CC2)CC1` (stereo unspecified), the inhibition in assay [1] was 1.86%; in assay [2], 0.37%; in assay [3], 2.39%.

For `CCCc1cc(NCC)nc(Nc2ccc(C)cc2)n1`, the inhibition in assay [1] was 23.6%; in assay [2], 7.16%; in assay [3], 4.06%.

In the case of `CN(C)CCOc1ccc2c(c1)OC(C)(C)C=C2c1cccc2ccccc12`, the inhibition in assay [1] was determined as 4.01%; in assay [2], 3.57%; in assay [3] it was 3.75%.

With `Cc1cc(C2CCN(CCCCNC(=O)c3ccc(-c4ccc(C(F)(F)F)cc4)cc3)CC2)c(C)cc1OCCO`, the inhibition stood at 5.21% in assay [1], 5.28% in assay [2] and 2.63% in assay [3].

On to `CCCCCCCc1c(C)nc2ccccc2c1O`, for which the inhibition in assay [1] was determined as 6.82%; in assay [2], 6.3%; in assay [3], 2.82%.

Take `COc1ccc(C2SCC(=O)N2CCc2ccc(OC)c(OC)c2)cc1` (stereo unspecified): the inhibition in assay [1] was determined as 2.35%; in assay [2] it was 1.37%; in assay [3] it was 2.36%.

For `Cc1cc(OCCN2CCCCC2)ccc1NC(=O)c1cccc2c(=O)n(Cc3ccc(Cl)cc3)cnc12`, the inhibition in assay [1] amounted to 103%; in assay [2], 104%; in assay [3], 105%.

In the case of `NCCNS(=O)(=O)c1ccc(-c2ccnc3[nH]c(-c4ccncc4)cc23)cc1`, the inhibition in assay [1] stood at 0.72%; in assay [2] it was 1.19%; in assay [3], 0.62%.

`CN1CCCC(CN2CCN(Cc3cccc(-c4csc(-c5nc6ccccc6[nH]5)c4)c3)CC2)C1` (stereo unspecified): the figures for the inhibition in assay [1], in assay [2] and in assay [3] were 3.41%, 1.68% and 1.91%, respectively.

For `CCN(CCCNc1nc(=S)[nH]c2cc(OC)c(OC)cc12)c1ccccc1`, the inhibition in assay [1] was -0.4%; in assay [2] it was -1.25%; in assay [3], -4.13%.

Take `Cc1cc(=NN=Cc2ccccc2Cl)c2cc(C(F)(F)F)ccc2[nH]1`: the results for the inhibition in assay [1], in assay [2] and in assay [3] were -0.33%, -0.65% and 1.27%, respectively.

As to `Cc1[nH]c(C)c(-c2ccc(Nc3ccc(C(F)(F)F)cn3)cc2)c(=O)c1Br`, the results for the inhibition in assay [1], in assay [2] and in assay [3] were 2.7%, 5.96% and 3.17%, respectively.

As to `COc1cccc2cc(C(=O)N[C@@H](CC(C)C)C(=O)N[C@H](C=NN(C)C(=O)OC(C)(C)C)Cc3ccccc3)oc12`, the results for the inhibition in assay [1], in assay [2] and in assay [3] were 5.65%, 7.62% and 5.03%, respectively.

Take `O=C(NCCCCN1CCN(c2ccc3c(c2)CCC3)CC1)c1ccc(NC(=O)c2ccc(Cl)cc2)cc1`: the figures for the inhibition in assay [1], in assay [2] and in assay [3] were 55.3%, 38.1% and 24.9%, respectively.

For `CCN1CCN(Cc2ccc(-c3ccc(NS(=O)(=O)c4cccc5cccnc45)cc3)cc2)CC1`, the inhibition turned out to be 20.6% in assay [1], 14% in assay [2] and 9.92% in assay [3].

In the case of `COc1ccc(-c2nnc(Sc3ccc(C#N)c([N+](=O)[O-])c3)n2CC(C)C)cc1`, the values for the inhibition in assay [1], in assay [2] and in assay [3] were 0.96%, 3.46% and 1.92%, respectively.

`COc1ccc2[nH]c(C)cc(=NN=Cc3ccccc3Cl)c2c1`: the inhibition in assay [1] amounted to 5.14%; in assay [2] it was 5.23%; in assay [3], 1.92%.

For `COc1ccc(-n2ccnc2SCC(=O)Nc2cc(C)ccc2C)c(OC)c1`, the values for the inhibition in assay [1], in assay [2] and in assay [3] were 0.44%, 0.63% and 0.53%, respectively.

Take `O=C(Nc1ccncc1)c1cn(-c2ccccc2)nc1-c1cccs1`: the inhibition in assay [1] came to 5.19%; in assay [2], 2.4%; in assay [3] it was 3.52%.

On to `NC1=NC(c2ccccc2)N(c2ccc(Cl)c(Cl)c2)C(N)=N1` (stereo unspecified), for which the inhibition is 9.2% in assay [1], 7.89% in assay [2] and 9.84% in assay [3].

With `CCc1nonc1NC(=O)c1oc2c(C)c(C)ccc2c1C`, the inhibition in assay [1] is 7.09%; in assay [2], 5.3%; in assay [3], 7.88%.

Turning to `CCN(CC(C)O)C(=O)c1ccc(-c2cccc(-c3nc4cccc(C)c4[nH]3)c2)cc1` (stereo unspecified), the results for the inhibition in assay [1], in assay [2] and in assay [3] were 0.34%, 1.63% and 0.11%, respectively.

For the compound `Cc1cccc(C)c1CNc1ccnc2cc(Br)ccc12`, the inhibition is 9.73% in assay [1], 8.34% in assay [2] and 5.92% in assay [3].

As for `CN1CCCN(c2ccnc3cc4c(cc23)N(C(=O)c2ccc(Cl)cc2)CC4)CC1`, the inhibition turned out to be 13.4% in assay [1], 12.5% in assay [2] and 16.1% in assay [3].

With `Oc1c(C(Nc2ccccn2)c2ccc(Cl)cc2Cl)ccc2cccnc12` (stereo unspecified), the inhibition in assay [1] was determined as 3.22%; in assay [2], 5.81%; in assay [3], 0.74%.

Turning to `COc1ccc2nccc(N3CCC(NCCNCc4ccc5c(n4)NC(=O)CS5)C3)c2n1` (stereo unspecified), the inhibition in assay [1] is 3.26%; in assay [2] it was 4.23%; in assay [3], 4.55%.

As for `O=C(/C=C/c1ccc(Cl)c(Cl)c1)NCCCCCN1CCC(NC(=O)Nc2cc(F)ccc2F)CC1`, the inhibition was 2.34% in assay [1], 2.81% in assay [2] and 6.16% in assay [3].
